Source: PubChem BioAssay
This is a sample that favours compounds with a hit; in the whole collection about 8.1% have one here.
KB-V1 cytotox = KB-V1 MDR subline cytotoxicity; 3.4% of 400,000 active; KB-V1 MDR cells viability, CellTiter-Glo, 72 h; Potency, µM (titrated, usually from 46.1 µM), most hits filed as cytotoxic; further: on the % scale 0 is the no-effect control and ±100 the full control effect; nearly all actives have a fitted effect of over 60% in size
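Compound-treated KB-V1 multidrug-resistant cells, 72 h, 37 degrees C; viability by CellTiter-Glo. Fitted qHTS curves give the values.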
ELG1 repair inh = ELG1-dependent DNA repair inhibition. HEK293T ELG1-luciferase reporter, luminescence, 16 h; DNA damage induced by 5-fluorouridine. Potency, µM (doses to about 46.1 µM), inactives show at the top dose activity change, negative = inhibition, actives largely listed as inhibitors. 2.3% of 330,000 active; further: on the % scale 0 is the no-effect control and ±100 the full control effect; nearly all actives have a fitted effect of over 55% in size
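Overnight (16 hr) co-exposure of 2,000 cells/well to 5-fluorouridine and compound at 37 °C preceded detection. Luciferase was quantified via ONE-Glo luminescence; loss of signal denotes inhibition.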
MCF10A rereplic = induces DNA re-replication in MCF 10a normal breast cells | MCF 10A DNA re-replication, Hoechst nuclear intensity, 48 h | Potency, µM (top dose mostly 46.1 µM), for the others: at the top dose activity, positive = re-replication, usual class: activators | 2.9% of 350,000 active | AID 624296; further: % of control where 0% means no effect; nearly all actives have a fitted effect of over 50% in size
SW480 rereplic = inducers of DNA re-replication in SW480 colon cancer cells; SW480 DNA re-replication, Hoechst DNA content imaging, 48 h; 1.8% of 340,000 active; Potency, µM (top dose mostly 46.1 µM), for inactives: top-dose re-replication activation, hits mostly activators; further: % of control where 0% means no effect; nearly all actives have a fitted effect of over 55% in size
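250 cells/well; 23 nL cpd via pin tool; 48 hr, 37 C, 5% CO2; Hoechst 40 min; imager read of total nuclear intensity, ex 405/em 500-530 nm.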
KB-3-1 tox = kills parental KB-3-1 adenocarcinoma cells; KB-3-1 viability, CellTiter-Glo ATP luminescence, 72 h; Potency, µM (series often up to 46.1 µM), actives largely listed as cytotoxic; 1.4% of 400,000 active; AID 1347075; further: on the % scale 0 is the no-effect control and ±100 the full control effect; nearly all actives have a fitted effect of over 60% in size
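Using CellTiter-Glo luminescence, growth of non-resistant KB-3-1 adenocarcinoma cells is assessed 72 h after pin-tool compound addition at 37 °C. Normalized responses across the concentration series yield fitted curves.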
* hit, by the source's call; i = inactive; u = inconclusive; x = no result shown; [ ] = remark or other dose. The call rests on the fitted dose curve; in most records, active means well fitted curve in the direction sought with a large enough effect; inconclusive means small, poorly fitted or top-dose-only effect, or another doubt; inactive means no such curve, though single readings can be large; an effect the other way counts as inactive or inconclusive. Potency means the concentration at half of the fitted maximal effect.

SMILES | KB-V1 cytotox | ELG1 repair inh | MCF10A rereplic | SW480 rereplic | KB-3-1 tox
CCN1C(=O)[C@H]2[C@@H](c3ccc(-c4cccc(Cl)c4)c(OC)c3)N3CCCC[C@@]3(C(=O)OC)[C@H]2C1=O | 21µM* | -14% | -2% | 20% | i
COc1ccc(NC(=O)c2ccc(Cn3cc(Cl)cn3)cc2)cc1 | i | 3% | -2% | 0% | i
CCOC(=O)N1CC=C2C(C#N)=C(N)C(C#N)(C#N)[C@H](c3ccc(OC(C)C)c(OCC)c3)[C@H]2C1 | i | 13µM* | u | u | i
O=C(Nc1ccc(OC(F)(F)F)cc1)Nc1cccnc1 | i | u | 14% | -11% | i
c1ccc(Cc2nnc3sc(-c4ccncc4)nn23)cc1 | i | -25% | 17% | 0% | i
CN1CCc2c(sc(NC(=O)c3cc(Cl)sc3Cl)c2C(N)=O)C1 | i | 10% | 23µM* | u | i
CCOc1ccccc1NC(=O)c1ccccc1N(C)S(=O)(=O)c1ccc(C)cc1 | 12µM* | x | 6% | 1% | u
CCOC(=O)C1CCN(C(=O)c2sc3nc(-c4ccc(F)cc4)cn3c2C)CC1 | 23µM* | u | 3% | -10% | i
O=C1OCCN1C(=O)[C@H]1[C@H](c2ccccc2)C(c2ccccc2)=NN1c1ccc(Br)cc1 | i | 11% | u | 18µM* | i
Nc1nc2ccc(Cl)cc2cc1C(=O)NCCc1c[nH]c2ccccc12 | i | x | x | x | 9.2µM*
COC(=O)c1cc(NC(=O)c2c(Cl)cnn2C)cc(C(=O)OC)c1 | 15µM* | u | 10% | -3% | i
Cc1cc(-c2ccco2)c(C#N)c2nc3ccccc3n12 | i | 9% | 18µM* | 9% | u
CC(C)c1nnc(NC(=O)CSc2ncn[nH]2)s1 | i | -2% | 5% | -5% | i
COc1ccc(/C=N\NC(=O)C2COc3ccccc3O2)cc1O (stereo unspecified) | u | u | u | 20% | i
O=c1c2sccc2n(Cc2cccc(F)c2)c(=O)n1-c1ccc(F)cc1 | 8.2µM* | 4% | u | 4% | i
CCSc1nnc([C@H](Cc2c[nH]c3ccccc23)NC(=O)OC(C)(C)C)o1 | u | 0% | 432%[0.0737 µM] | 3% | i
COc1ccc(CN(C)C(=O)Cc2c[nH]c3ccccc23)cc1 | i | -5% | 4% | -1% | i
N#Cc1ccc(COC(=O)c2cc(=O)c3ccccc3o2)cc1 | u | 0% | -6% | u | i
COc1ccccc1NC(=O)c1ccc(COc2ccccc2Br)o1 | i | -2% | u | 1% | i
COc1ccc2c(c1)OC[C@H]1[C@H]2N2C(=O)CN(CCc3c[nH]c4ccccc34)C(=O)[C@@]2(C)[C@H]1c1ccccc1 | i | 5.8µM* | 18% | -14% | i
CC12CCC(C(=O)N3CCCc4ccccc43)(CC1=O)C2(C)C (stereo unspecified) | 16µM* | 2% | 4% | 0% | i
Cc1ccc(Cn2c(=N)c(C(=O)NCc3ccco3)cc3c(=O)n4ccccc4nc32)cc1 | i | u | 11µM* | 3.5µM* | u
CC1(C)Cc2nc3oc4c(N(CCO)Cc5ccccc5)ncnc4c3cc2CO1 | 15µM* | 18µM* | 19% | -8% | i
COc1ccc(CCNC(=O)c2ccc3c(c2)N(Cc2ccc(F)cc2)CCS3)c(OC)c1 | i | -18% | -1% | 3% | u
O=C(Nc1nnc(C2CC2)s1)c1ccc(Cl)nc1 | u | u | 9% | -38% | i
SMILES | KB-V1 cytotox | ELG1 repair inh | MCF10A rereplic | SW480 rereplic | KB-3-1 tox
CCN(c1ccc(NS(=O)(=O)c2cc(Cl)ccc2Cl)cc1)C(C)C | u | -2% | 23µM* | u | u
COCc1cc(C)nc2sc(C(=O)OC(C)C)c(N)c12 | u | u | 21µM* | u | i
CCOc1ccccc1CN1CCNC(=O)C1CC(=O)N(C)CCc1ccccn1 (stereo unspecified) | i | u | -31% | -13% | i
COc1ccc(Nc2nc(N3CCCC3)c3ccccc3n2)cc1 | u | 9.2µM* | u | -1% | u
O=C(N[C@@H]1C/C=C\C[C@H](CC(=O)N(CCO)Cc2ccccc2)C(=O)NC[C@@H](c2ccccc2)OC1=O)OCC1c2ccccc2-c2ccccc21 | i | u | u | u | i
CCCNC(=O)C1(C)CCN(Cc2cc3ccccc3o2)C1 (stereo unspecified) | i | x | x | x | i
CCSc1nc2ccccc2n1CC(N)=O | i | -5% | 0% | -6% | i
O=c1c2cc(N3CCOCC3)ccc2[nH]c(=S)n1Cc1ccco1 | 13µM* | 12% | u | u | i
CN1CCc2c(sc(NC(=O)c3ccc([N+](=O)[O-])o3)c2C(N)=O)C1 | u | u | u | 1.5µM* | u
CCc1ccc(-c2cc(C(=O)N/N=C/c3c[nH]c4ccccc34)[nH]n2)cc1 | u | u | 21µM* | 6.5µM* | u
CCOc1cc(CN2CCN(c3ccc(C(C)=O)cc3)CC2)ccc1OC | 23µM* | -1% | 5% | -1% | i
CCCN(CCC)S(=O)(=O)c1ccc(N2CCCC2=O)c([N+](=O)[O-])c1 | 21µM* | u | 1% | -5% | i
CCN(CC)C(=O)Cn1cc(C(=O)C(=O)N2CCN(c3ccc(OC)cc3)CC2)c2ccccc21 | i | -1% | 3% | u | i
O=C(Nc1ccccc1C(F)(F)F)NC1CCCCC1 | i | 12% | 11% | 5% | i
COc1ccccc1N1CCN(C(=O)c2ccc(S(=O)(=O)N3CCCCCC3)cc2)CC1 | i | 15µM* | u | 2% | i
COc1ccc(C(=O)Nc2sc(C(=O)N(C)C)c(C)c2C#N)cc1[N+](=O)[O-] | 18µM* | 2% | -62% | u | u
CCN(c1ccccc1)c1cc2ccccc2c(=O)[nH]1 | u | 6% | u | 2% | i
Cc1cc(C)n(CCN(C)C(=O)CCc2nnc(-c3ccc4c(c3)OCO4)o2)n1 | i | 5% | -15% | 2% | i
COc1cc(CNc2ccc3c(c2)CCC3)cc(OC)c1O | i | u | u | -7% | i
COc1ccc(C(=O)N/N=C\c2ccc(OC)c(COc3ccccc3Br)c2)c(OC)c1 | 16µM* | 8.2µM* | -28% | 135% | u
Cc1ccc(-n2c(-c3ccccc3)c[n+]3c2CCC3)cc1 | u | 1.6µM* | 12% | 1% | 3.7µM*
Cc1ccc(-c2noc(CCC(=O)NC3CCCC3)n2)cc1 | i | 0% | 4% | -23% | i
CCN(CC)CCN(Cc1cc2cc3c(cc2[nH]c1=O)OCCO3)C(=O)NC1CCCCC1 | i | u | 3% | 1%[9.22 µM] | i
COc1cccc(/C=N/NC(=O)c2ccncc2)c1OC(=O)c1ccc(Br)cc1 | i | u | 15µM* | 26% | i
CCn1c(-c2ccc(N(C)C)cc2)nc2ccccc21 | 16µM* | u | 15% | 8% | 13µM*
